The text below walks through data of PMC7862700, “An all-to-all approach to the identification of sequence-specific readers for epigenetic DNA modifications on cytosine”.

Holding throughout (experiment): DAPPL (digital affinity profiling via proximity ligation, sequencing); 10 mM Tris-HCl pH 7.5, 50 mM NaCl, 1 mM DTT, 4% glycerol, room temperature, 30 min; GST-TFs on glutathione beads, 16-mer random dsDNA library, 0.1% formaldehyde crosslink after washing; high values mean tight binding
Holding throughout (details): protein: recombinant; tags: N-terminal GST; dsDNA, one strand shown

One experiment deals with T1, FLI1 (Homo sapiens, UniProt Q01543 1-452).
T1 sequence: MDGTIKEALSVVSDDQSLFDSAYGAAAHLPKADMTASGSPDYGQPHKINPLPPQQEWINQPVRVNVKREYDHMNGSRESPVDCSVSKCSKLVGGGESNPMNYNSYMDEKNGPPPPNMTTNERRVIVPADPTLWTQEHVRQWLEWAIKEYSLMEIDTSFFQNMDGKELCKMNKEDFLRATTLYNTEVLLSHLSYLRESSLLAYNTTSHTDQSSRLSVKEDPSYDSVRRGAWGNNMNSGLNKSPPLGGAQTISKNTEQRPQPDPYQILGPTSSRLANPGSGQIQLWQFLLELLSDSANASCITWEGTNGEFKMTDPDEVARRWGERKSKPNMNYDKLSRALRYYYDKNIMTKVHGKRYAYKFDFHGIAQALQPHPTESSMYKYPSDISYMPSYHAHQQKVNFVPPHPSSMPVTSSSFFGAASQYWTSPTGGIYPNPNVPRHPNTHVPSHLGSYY
An outline of the steps:
(§1)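 Binding signal is defined as a hexamer's read frequency for one factor over its frequency for the tag-only sample. To obtain reads, GST-fused human transcription factors were expressed in yeast, captured on glutathione beads, barcoded with DNA and pooled with that sample. Pools met 200 nmole of a 16-mer random double-stranded DNA library in Tris/NaCl/DTT/glycerol buffer for 30 min at room temperature before washing, 0.1% formaldehyde crosslinking, proximity ligation (BsaI/T4 ligase, 1 h, 37 °C), PCR and Illumina NextSeq500 sequencing.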

For a further experiment, the target named is T2, ELK1 (Homo sapiens, UniProt P19419 1-428).
T2 sequence: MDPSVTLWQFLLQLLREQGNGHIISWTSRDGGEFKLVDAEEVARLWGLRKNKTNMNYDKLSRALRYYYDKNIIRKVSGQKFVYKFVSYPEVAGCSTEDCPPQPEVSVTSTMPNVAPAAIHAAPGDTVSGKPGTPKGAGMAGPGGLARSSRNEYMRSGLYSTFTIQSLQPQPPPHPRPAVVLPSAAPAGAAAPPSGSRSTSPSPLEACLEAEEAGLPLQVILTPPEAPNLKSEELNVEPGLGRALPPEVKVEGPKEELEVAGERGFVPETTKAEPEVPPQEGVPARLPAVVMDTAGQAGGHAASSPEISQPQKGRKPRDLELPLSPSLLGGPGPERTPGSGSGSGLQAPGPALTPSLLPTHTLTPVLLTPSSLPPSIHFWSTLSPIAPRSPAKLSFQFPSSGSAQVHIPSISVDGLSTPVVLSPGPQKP
An outline of the steps: as §1

The next experiment addresses T3, GABPA (Homo sapiens, UniProt Q06546 1-454).
T3 sequence: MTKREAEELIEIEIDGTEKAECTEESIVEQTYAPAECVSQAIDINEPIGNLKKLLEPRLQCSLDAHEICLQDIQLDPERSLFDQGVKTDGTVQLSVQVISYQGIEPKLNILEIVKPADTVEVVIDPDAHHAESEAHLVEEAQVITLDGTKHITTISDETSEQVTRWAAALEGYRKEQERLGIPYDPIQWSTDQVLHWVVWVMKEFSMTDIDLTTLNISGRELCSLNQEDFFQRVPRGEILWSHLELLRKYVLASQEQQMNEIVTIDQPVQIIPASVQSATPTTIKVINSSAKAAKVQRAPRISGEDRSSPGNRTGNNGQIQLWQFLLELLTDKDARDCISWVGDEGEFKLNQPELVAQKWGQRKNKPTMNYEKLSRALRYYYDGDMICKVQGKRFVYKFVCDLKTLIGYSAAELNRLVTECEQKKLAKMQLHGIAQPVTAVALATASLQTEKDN
A digest of the protocol: as §1

The target in another experiment is T4, ERG (Homo sapiens, UniProt P11308 1-479).
T4 sequence: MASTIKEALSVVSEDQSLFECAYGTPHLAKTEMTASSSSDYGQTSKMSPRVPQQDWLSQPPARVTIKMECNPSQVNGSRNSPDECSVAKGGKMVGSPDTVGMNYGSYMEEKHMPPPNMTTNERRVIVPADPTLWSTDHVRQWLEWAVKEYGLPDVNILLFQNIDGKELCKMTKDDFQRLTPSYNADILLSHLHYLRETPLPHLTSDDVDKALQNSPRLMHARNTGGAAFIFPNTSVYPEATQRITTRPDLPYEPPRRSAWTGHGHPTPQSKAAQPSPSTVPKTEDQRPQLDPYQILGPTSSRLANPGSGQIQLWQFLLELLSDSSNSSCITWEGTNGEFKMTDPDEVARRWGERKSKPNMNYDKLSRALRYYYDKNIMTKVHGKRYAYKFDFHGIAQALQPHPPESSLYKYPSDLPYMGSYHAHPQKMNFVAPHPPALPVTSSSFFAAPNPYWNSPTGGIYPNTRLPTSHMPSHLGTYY
A digest of the protocol:
as §1

In a further experiment the target is ELF1 (Homo sapiens, UniProt P32519 1-619). A digest of the protocol:
as §1

In the next experiment the target is T5, EHF (Homo sapiens, UniProt Q9NZC4 1-300).
T5 sequence: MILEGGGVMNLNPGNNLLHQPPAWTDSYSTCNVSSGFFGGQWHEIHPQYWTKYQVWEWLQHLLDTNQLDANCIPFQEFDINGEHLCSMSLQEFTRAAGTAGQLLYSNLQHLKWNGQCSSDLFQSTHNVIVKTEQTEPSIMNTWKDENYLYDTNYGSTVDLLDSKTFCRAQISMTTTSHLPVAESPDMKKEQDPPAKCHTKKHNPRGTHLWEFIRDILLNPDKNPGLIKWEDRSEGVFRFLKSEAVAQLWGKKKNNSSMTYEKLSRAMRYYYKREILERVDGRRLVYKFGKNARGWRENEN
An outline of the steps:
as §1

The next experiment has as its target SPI1 (Homo sapiens, UniProt P17947 1-270). An outline of the steps: as §1
The next experiment has as its target SPIB (Homo sapiens, UniProt Q01892 1-262). An outline of the steps:
as §1

In another experiment the target is T6, ELK3 (Homo sapiens, UniProt P41970 1-407).
T6 sequence: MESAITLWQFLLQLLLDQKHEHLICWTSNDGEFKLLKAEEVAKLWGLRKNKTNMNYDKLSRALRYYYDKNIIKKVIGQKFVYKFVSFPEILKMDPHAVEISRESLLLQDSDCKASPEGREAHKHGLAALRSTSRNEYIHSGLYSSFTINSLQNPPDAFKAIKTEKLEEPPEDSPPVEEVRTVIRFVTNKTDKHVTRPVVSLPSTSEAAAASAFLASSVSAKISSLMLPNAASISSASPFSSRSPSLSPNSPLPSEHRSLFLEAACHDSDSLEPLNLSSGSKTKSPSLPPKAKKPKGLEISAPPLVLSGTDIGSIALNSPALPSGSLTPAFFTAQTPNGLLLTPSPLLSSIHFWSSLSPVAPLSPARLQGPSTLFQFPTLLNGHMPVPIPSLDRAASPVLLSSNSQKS
A digest of the protocol:
as §1

A further experiment concerns the target T7, FEV (Homo sapiens, UniProt Q99581 1-238).
T7 sequence: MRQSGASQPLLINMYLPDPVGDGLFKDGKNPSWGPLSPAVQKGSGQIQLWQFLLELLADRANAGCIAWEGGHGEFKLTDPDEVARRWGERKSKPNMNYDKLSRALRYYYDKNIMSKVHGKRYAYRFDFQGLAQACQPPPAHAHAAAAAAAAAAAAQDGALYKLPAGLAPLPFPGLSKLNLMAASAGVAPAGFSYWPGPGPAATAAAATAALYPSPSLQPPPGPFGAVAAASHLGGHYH
An outline of the steps:
as §1

The next experiment addresses ETV5 (Homo sapiens, UniProt P41161 1-510). An outline of the steps:
as §1

For a further experiment, the target named is T8, SPIC (Homo sapiens, UniProt Q8N5J4 1-248).
T8 sequence: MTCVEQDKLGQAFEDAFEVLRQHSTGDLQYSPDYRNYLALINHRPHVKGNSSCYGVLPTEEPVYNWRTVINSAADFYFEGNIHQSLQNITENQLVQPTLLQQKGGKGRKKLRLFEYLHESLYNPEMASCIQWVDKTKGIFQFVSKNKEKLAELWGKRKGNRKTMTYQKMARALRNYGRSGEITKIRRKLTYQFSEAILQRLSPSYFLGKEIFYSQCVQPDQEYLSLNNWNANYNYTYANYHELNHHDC
A digest of the protocol:
as §1

A further experiment concerns the target ELF4 (Homo sapiens, UniProt Q99607 1-663). An outline of the steps:
as §1

For a further experiment, the target named is T9, ELK4 (Homo sapiens, UniProt P28324-2 1-405).
T9 sequence: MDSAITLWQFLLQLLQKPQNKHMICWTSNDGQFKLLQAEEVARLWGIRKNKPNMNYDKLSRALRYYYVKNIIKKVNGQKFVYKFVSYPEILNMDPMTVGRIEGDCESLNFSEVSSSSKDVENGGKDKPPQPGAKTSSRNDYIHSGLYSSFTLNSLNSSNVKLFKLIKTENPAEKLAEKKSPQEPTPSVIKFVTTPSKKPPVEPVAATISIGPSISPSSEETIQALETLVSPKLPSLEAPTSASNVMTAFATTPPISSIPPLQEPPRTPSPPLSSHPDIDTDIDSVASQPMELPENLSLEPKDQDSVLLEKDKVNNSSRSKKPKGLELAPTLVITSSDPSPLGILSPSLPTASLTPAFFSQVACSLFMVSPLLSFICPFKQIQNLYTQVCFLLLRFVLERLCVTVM
A digest of the protocol:
as §1

The next experiment deals with T10, ETV2 (Homo sapiens, UniProt O00321 1-342).
T10 sequence: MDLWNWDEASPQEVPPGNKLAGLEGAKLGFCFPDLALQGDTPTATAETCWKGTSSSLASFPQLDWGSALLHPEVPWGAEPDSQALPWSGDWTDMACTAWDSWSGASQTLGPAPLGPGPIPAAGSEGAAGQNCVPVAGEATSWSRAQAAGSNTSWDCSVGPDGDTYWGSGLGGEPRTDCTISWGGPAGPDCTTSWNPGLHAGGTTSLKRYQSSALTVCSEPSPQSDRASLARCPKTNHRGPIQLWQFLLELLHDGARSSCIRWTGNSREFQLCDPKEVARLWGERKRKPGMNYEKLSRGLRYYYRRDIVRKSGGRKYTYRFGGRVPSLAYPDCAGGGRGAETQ
An outline of the steps: as §1

Another experiment has as its target T11, ELF3 (Homo sapiens, UniProt P78545 1-371).
T11 sequence: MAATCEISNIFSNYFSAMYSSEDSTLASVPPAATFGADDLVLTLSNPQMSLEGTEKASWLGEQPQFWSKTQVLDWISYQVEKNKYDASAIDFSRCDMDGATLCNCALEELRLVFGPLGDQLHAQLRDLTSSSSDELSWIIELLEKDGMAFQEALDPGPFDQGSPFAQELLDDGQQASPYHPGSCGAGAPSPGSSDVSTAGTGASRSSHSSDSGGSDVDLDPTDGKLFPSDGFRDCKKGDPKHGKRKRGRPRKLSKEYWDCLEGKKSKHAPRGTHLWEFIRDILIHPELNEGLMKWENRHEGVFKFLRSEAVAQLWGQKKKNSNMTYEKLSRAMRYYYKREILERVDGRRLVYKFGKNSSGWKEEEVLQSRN
A digest of the protocol: as §1

A further experiment addresses ETV1 (Homo sapiens, UniProt P50549 1-477). A digest of the protocol:
as §1

ELF4, sequence (Q99607 whole entry): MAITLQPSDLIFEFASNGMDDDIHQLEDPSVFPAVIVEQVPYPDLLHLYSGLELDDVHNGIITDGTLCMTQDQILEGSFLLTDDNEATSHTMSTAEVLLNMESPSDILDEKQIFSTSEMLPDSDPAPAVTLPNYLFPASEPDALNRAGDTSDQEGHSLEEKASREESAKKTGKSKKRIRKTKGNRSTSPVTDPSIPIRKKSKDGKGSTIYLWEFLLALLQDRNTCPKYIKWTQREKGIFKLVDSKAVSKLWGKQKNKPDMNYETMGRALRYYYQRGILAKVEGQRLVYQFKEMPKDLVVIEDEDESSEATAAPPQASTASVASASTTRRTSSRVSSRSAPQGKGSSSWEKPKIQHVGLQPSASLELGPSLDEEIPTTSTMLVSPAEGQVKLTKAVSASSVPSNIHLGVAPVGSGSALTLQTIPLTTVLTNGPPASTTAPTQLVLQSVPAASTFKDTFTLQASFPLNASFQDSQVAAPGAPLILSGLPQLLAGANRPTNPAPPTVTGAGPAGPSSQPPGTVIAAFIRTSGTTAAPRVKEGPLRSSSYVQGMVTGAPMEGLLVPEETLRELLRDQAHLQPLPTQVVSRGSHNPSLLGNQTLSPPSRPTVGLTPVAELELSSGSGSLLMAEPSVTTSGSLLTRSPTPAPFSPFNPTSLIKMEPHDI
ELF1, sequence (P32519 whole entry): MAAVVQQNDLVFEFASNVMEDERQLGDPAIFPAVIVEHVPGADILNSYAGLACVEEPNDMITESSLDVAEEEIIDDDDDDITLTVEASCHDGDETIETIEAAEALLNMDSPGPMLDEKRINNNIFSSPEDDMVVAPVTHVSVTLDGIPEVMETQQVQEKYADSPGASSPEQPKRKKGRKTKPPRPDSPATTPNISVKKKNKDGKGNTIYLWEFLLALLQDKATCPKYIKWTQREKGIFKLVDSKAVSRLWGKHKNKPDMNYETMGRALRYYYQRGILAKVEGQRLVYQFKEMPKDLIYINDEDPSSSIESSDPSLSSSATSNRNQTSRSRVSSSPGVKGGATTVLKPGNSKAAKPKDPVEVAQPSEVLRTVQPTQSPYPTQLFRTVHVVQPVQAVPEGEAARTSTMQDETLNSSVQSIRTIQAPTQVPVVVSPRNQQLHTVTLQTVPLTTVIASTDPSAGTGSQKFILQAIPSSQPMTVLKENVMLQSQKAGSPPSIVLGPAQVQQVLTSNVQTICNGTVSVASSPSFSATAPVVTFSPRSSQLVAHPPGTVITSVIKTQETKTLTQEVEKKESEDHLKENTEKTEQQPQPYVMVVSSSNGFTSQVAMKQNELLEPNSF
SPIB, sequence (Q01892 whole entry): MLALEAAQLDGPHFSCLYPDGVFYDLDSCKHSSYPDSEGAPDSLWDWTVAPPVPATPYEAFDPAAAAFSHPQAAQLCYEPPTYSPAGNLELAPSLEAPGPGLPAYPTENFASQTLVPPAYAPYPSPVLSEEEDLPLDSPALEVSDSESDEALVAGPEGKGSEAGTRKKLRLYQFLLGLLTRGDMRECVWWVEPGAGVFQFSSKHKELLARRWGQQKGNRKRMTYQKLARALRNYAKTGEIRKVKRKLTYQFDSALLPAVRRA
ETV1, sequence (P50549 whole entry): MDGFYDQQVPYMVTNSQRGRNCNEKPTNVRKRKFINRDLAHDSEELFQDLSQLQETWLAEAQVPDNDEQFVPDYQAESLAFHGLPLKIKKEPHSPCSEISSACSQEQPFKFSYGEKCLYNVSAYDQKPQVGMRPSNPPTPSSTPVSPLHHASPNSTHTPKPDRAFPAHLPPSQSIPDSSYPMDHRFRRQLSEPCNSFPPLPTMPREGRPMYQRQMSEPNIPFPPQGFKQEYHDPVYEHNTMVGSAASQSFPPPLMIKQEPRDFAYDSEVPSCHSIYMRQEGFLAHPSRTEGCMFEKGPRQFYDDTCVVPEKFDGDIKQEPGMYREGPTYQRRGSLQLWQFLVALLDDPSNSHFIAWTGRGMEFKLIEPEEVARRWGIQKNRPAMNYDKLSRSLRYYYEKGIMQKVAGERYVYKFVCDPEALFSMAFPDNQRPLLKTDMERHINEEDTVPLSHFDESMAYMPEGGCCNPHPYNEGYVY
ETV5, sequence (P41161 whole entry): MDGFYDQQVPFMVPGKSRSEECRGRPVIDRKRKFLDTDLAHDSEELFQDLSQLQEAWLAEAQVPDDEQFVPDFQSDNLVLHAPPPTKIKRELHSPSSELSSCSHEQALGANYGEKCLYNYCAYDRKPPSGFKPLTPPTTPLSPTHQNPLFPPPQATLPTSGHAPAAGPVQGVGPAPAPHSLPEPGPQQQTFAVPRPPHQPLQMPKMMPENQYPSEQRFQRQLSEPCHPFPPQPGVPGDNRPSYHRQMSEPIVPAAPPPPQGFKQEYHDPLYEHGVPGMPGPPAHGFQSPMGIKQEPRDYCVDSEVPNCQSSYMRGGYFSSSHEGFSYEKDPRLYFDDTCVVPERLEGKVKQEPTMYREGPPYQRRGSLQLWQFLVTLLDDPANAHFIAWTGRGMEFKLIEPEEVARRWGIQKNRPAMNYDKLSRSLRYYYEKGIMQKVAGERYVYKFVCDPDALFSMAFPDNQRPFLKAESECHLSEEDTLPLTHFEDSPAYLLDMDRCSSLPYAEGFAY

For the sequence TGCACC, the binding signal with FLI1 is 1.12 fold enrichment (6-mer frequency, TF over GST control); in the experiment with ELK1, 1.16 fold enrichment (6-mer frequency, TF over GST control); with GABPA it was 1.25 fold enrichment (6-mer frequency, TF over GST control); with ERG it was 1.09 fold enrichment (6-mer frequency, TF over GST control); with ELF1 it was 1.2 fold enrichment (6-mer frequency, TF over GST control); with EHF, 1.25 fold enrichment (6-mer frequency, TF over GST control). Besides, the binding signal with SPI1 was 1.16 fold enrichment (6-mer frequency, TF over GST control); in the experiment with SPIB it was 1.15 fold enrichment (6-mer frequency, TF over GST control); in the experiment with ELK3, 1.16 fold enrichment (6-mer frequency, TF over GST control); with FEV it was 1.23 fold enrichment (6-mer frequency, TF over GST control); in the experiment with ETV5, 1.12 fold enrichment (6-mer frequency, TF over GST control); with SPIC, 1.14 fold enrichment (6-mer frequency, TF over GST control). Moreover, the binding signal was 1.19 fold enrichment (6-mer frequency, TF over GST control) in the experiment with ELF4; 1.3 fold enrichment (6-mer frequency, TF over GST control) with ELK4; 1.13 fold enrichment (6-mer frequency, TF over GST control) with ETV2; 1.21 fold enrichment (6-mer frequency, TF over GST control) with ELF3; 1.13 fold enrichment (6-mer frequency, TF over GST control) with ETV1.
